# Experimental data: PubChem BioAssay AID1835 (Johns Hopkins Ion Channel Center, 2009)
# The whole screen tested about 2,400 compounds, of which about 750 (31%) were called active. The list shows a part of the results. A number with no mark means an inactive call.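 The calls were made as follows: active = median signal gain over dofetilide-blocked control wells reaching their mean plus 3 SD, so readout 1 at least 0; inactive = the rest.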
# Target: Voltage-gated inwardly rectifying potassium channel KCNH2 (Homo sapiens) (UniProt Q12809)
# Test: hERG protection against dofetilide inhibition, confirmation, cell-based, thallium flux, duplicate retest, dofetilide IC70 (AID 1835)
# Settings: hERG cell line, FluxOR thallium flux, dofetilide-blocked; at 10 µM; hits give high values
# Chain of Voltage-gated inwardly rectifying potassium channel KCNH2 (Homo sapiens) (Q12809 whole entry, looked up): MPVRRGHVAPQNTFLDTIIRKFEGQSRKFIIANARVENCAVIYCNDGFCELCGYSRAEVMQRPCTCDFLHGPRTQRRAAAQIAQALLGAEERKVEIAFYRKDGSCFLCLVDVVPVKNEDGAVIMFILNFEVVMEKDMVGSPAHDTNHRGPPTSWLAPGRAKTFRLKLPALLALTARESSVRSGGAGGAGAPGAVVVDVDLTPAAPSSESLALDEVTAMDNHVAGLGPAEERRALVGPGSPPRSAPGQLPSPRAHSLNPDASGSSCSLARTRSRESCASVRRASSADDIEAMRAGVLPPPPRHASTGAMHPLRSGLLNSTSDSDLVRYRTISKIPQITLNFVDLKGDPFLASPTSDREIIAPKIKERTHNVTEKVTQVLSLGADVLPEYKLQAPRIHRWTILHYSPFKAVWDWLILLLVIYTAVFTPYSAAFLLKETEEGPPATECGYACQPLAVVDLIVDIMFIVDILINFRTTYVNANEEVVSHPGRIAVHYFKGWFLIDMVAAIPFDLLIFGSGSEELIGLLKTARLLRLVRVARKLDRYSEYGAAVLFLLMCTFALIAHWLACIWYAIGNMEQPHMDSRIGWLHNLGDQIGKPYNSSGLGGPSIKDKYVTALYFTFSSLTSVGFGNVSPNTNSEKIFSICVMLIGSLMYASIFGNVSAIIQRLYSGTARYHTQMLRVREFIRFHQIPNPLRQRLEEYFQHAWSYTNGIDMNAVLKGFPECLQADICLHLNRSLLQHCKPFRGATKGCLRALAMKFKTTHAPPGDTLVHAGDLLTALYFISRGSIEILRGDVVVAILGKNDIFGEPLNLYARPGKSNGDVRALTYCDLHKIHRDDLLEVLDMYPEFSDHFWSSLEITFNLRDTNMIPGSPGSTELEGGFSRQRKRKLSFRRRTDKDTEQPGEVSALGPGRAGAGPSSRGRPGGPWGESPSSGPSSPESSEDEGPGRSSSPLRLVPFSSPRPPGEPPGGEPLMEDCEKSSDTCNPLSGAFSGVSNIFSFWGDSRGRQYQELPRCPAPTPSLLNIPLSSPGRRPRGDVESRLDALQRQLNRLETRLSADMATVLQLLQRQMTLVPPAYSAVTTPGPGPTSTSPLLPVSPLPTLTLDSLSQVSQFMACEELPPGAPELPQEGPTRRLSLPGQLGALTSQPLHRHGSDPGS
row,Compound,"activity increase over dofetilide control, less the hit threshold"
1,O=C(Nc1nc(-c2ccccc2)c(-c2ccccc2)o1)c1ccc(F)cc1,17% (active)
2,Cc1cc(C)c(NC(=O)C2CC3CCC2C3)c(C)c1 (stereo not given),-5%
3,Cc1c(C(=O)NNC(=O)c2ccncc2)oc2ccc(Br)cc12,-12%
4,Cc1ccc(-n2nc3ccc(N)cc3n2)c(C)c1,-28%
5,CCN(CC)c1ccc(NC(=S)NC(=O)c2ccco2)cc1,48% (active)
6,CCCNC(=O)N(C)c1nncnc1C(=O)NC,-7%
7,CCc1nc2sc3c(c2c(=S)[nH]1)CC(C)(C)OC3,-8%
8,Cc1csc2ncc(C(=O)N3c4ccccc4CC3C)c(=O)n12 (stereo not given),-2%
9,COc1ccc(/C=C/C(=O)Nc2ccccc2C(=O)O)cc1OC,18% (active)
10,O=C(/C=C/Nc1ccc(F)cc1)c1ccco1,-22%
11,O=C(Nc1nnc(-c2ccc3c(c2)CCCC3)o1)C1COc2ccccc2O1 (stereo not given),-12%
12,O=[N+]([O-])c1cc(F)c2cccnc2c1O,-6%
13,O=C(c1c(O)c2ccccc2oc1=O)C1CCCCC1,-4%
14,CCCn1c(O)c(N=NC(=O)c2ccco2)c2ccccc21,17% (active)
15,Cc1cc(C)c(C(=O)c2ccc(C(=O)N3CCCCC3)cc2)c(C)c1,23% (active)
16,COCCN1C(=O)C(=O)/C(=C(/O)c2ccc(S(=O)(=O)N3CCOCC3)cc2)C1c1ccc(OC)c(OC)c1 (stereo not given),-17%
17,CC(=O)Nc1ccc(NC(=O)CSc2ncc(C(=O)Nc3ccc(Cl)cc3)c(=O)n2C)cc1,-4%
18,CCOc1cc(/C=C2/C(=O)ON=C2C)ccc1O,-22%
19,CCOc1ccc(NC(=S)NC(=O)c2ccco2)cc1,10% (active)
20,Cc1ccc(Oc2ccc(OCC(=O)NC(CC(C)C)C(=O)O)cc2)cc1 (stereo not given),-20%
21,Cn1c(=O)c(-c2cc(=O)[nH][nH]2)c(O)c2ccccc21,2% (active)
22,Cc1cccc(NC(=S)NC(=O)c2ccco2)c1C,52% (active)

row,Compound,"activity increase over dofetilide control, less the hit threshold"
1,CCc1cccc2c1NC(=O)C2(O)CC(=O)c1cccs1 (stereo not given),-11%
2,O=C(O)c1cc(-c2cccc([N+](=O)[O-])c2)n[nH]1,-14%
3,Brc1ccc(Nc2nc(-c3cccnc3)cs2)cc1,-12%
4,O=C1CC(c2ccco2)CC2=C1C1c3ccccc3C(=O)N1c1ccccc1N2 (stereo not given),-3%
5,COC(=O)c1cc(-c2ccc(C)cc2)n[nH]1,-17%
6,CCn1ncc(Cl)c1C(=O)NC(=S)Nc1ccccc1Br,46% (active)
7,CC12CCC(C(=O)OC3CCCCC3)(OC1=O)C2(C)C (stereo not given),-17%
8,CC1CCN(C(=S)NC(=O)c2ccc(C(C)(C)C)cc2)CC1,22% (active)
9,COc1cccc(C=Nc2cc(C)cc(C)c2)c1O,3% (active)
10,CC1(C)CC2(CCO1)C(Nc1ccccc1)=NC(=S)N2CC(N)=O (stereo not given),-15%
11,Oc1c(Cl)cc(CN2CCCCC2)c2cccnc12,-6%
12,Fc1ccc(-n2cc(-c3ccccc3)c3c(=S)nc[nH]c32)cc1,-1%
13,O=C1c2ccccc2C(=O)N1Cc1ccco1,-8%
14,CCOC(=O)C1CCCN(C(=S)NC(=O)/C=C/c2ccc(F)cc2)C1 (stereo not given),-6%
15,C=CCN(c1ccccc1)S(=O)(=O)c1cccc(C(=O)Nc2nnc(SCC)s2)c1,-4%
16,CCCOc1ccc(-c2c(=O)n(O)c3ccccc3[n+]2[O-])cc1,51% (active)
17,O=C(COc1ccc(Cl)cc1)N1CCN(Cc2ccc3c(c2)OCO3)CC1,-17%
18,COC(=O)c1c(NC(=S)Nc2ccc(F)cc2[N+](=O)[O-])sc2c1CCCCC2,11% (active)
19,CC(C)(C)c1ccc(C(=O)NC(=S)N2CCCC2)cc1,-6%
20,O=C(/C=C/c1ccccc1Cl)c1ccccc(=O)c1O,13% (active)
21,CCCCOC(=O)Cn1c2ccc(OC)cc2c2nc3ccccc3nc21,-28%
22,COc1ccc(C(=O)Nc2ccccc2C(=O)O)cc1Cl,5% (active)

row,Compound,"activity increase over dofetilide control, less the hit threshold"
1,O=C(O)c1cc(NN=C2c3ccccc3-c3ccccc32)ccc1Cl,-4%
2,CCCCN(C(=O)CNC(=O)c1cccs1)C(C(=O)NC1CCCC1)c1ccncc1 (stereo not given),-6%
3,CC(C)n1c(=S)[nH]c2scc(-c3cccs3)c2c1=O,79% (active)
4,Cc1ccccc1NC1=C/C(=N\S(=O)(=O)c2ccc(C(=O)O)cc2)c2ccccc2C1=O,-6%
5,Cn1nnnc1SCC(=O)NC1CCCc2ccccc21 (stereo not given),-21%
6,CCCn1c(SCN2C(=O)c3ccccc3C2=O)nc2cc(Cl)ccc2c1=O,20% (active)
7,CC(=O)Nc1ccc(S(=O)(=O)N2CCC(NC(=O)c3ccccc3)CC2)cc1,-17%
8,CCc1noc(C)c1C(=O)N1CCCC(N2CCN(c3ccccc3F)CC2)C1 (stereo not given),-1%
9,CNC(=O)c1[nH]cnc1C(=O)Nc1ccccn1,-18%
10,C=CCn1c(O)c(N=NC(=S)Nc2ccc(OC)c(Cl)c2)c2ccccc21,7% (active)
11,CCc1nnc(NC(=O)c2c(C)nn(-c3ccccc3)c2Cl)s1,-16%
12,O=C(O)Cn1cc(CN2CCOCC2)c2ccccc21,-22%
13,CC12CCC(C(=O)NCc3ccc4c(c3)OCO4)(CC1=O)C2(C)C (stereo not given),5% (active)
14,S=c1nc(Cc2ccc(Cl)cc2)[nH]c2ccccc12,90% (active)
15,Cc1ccc(CNS(=O)(=O)c2cc3c4c(c2)CCN4C(=O)CC3)cc1,-9%
16,COc1cc(NC(=O)CCCOc2ccc(Cl)cc2Cl)c(C(=O)O)cc1OC,-6%
17,COc1cc(S(=O)(=O)NCC2COCCO2)ccc1-n1cnnn1 (stereo not given),-17%
18,CN(CC(=O)Nc1ccc(OC(F)(F)F)cc1)S(=O)(=O)c1cnc[nH]1,-9%
19,CCCNc1c(NS(=O)(=O)c2cccc(C#N)c2)c(=O)oc2ccccc12,-6%
20,COC(=O)C1CCCN1C(=O)COc1ccc(Cl)cc1Br (stereo not given),-7%
21,S=c1[nH]cnc2scc(-c3ccc(Br)cc3)c12,33% (active)
